# In US20150359843, “P53 ACTIVATING PEPTIDES” (Agency for Science, Technology and Research, published 2015):
# Columns and labels:
# [1] = biological target: p53 wt-Δ22 (C-terminal truncated, lacking 372-393) (UniProt P04637 P04637:1-371); assay: pulldown; 36 nM RE; conditions: tags: none (CosmoBio PURE IVT); chain copies: 4 inferred; dsDNA, one strand shown
# p53 wt-FL = p53 wt-FL (UniProt P04637 P04637:1-393); assay: pulldown; 36 nM RE; 17-fold when p53 amount doubled; conditions: tags: none (CosmoBio PURE IVT); chain copies: 4 inferred; dsDNA, one strand shown
# Chain of p53 wt-FL (P04637 whole entry, one chain of several): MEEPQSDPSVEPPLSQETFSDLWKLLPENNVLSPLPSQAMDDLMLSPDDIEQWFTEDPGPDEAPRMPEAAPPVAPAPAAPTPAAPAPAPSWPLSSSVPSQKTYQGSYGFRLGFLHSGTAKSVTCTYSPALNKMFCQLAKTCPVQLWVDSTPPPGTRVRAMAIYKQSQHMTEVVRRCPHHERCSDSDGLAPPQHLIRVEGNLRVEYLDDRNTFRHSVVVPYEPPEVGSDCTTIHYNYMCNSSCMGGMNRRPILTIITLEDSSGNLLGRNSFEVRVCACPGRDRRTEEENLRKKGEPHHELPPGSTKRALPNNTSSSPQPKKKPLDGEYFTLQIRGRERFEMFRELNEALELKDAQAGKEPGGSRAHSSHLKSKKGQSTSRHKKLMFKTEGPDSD
# Chain of p53 wt-Δ22 (C-terminal truncated, lacking 372-393) (P04637 1-371, stated change not applied, one chain of several): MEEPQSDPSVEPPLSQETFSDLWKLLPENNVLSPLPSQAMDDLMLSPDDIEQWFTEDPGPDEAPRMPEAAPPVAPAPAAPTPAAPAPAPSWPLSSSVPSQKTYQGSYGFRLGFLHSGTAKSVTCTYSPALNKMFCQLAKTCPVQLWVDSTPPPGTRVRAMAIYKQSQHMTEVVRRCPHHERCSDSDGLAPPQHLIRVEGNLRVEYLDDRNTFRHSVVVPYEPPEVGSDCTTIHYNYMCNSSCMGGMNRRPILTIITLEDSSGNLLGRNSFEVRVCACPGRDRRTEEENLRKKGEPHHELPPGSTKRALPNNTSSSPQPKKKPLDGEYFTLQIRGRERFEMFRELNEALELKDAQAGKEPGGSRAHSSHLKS
Sequence,binding signal [1] [fold over control DNA],binding signal (p53 wt-FL) [fold over control DNA]
CTTGGGAACAAGGGCATGAGCTTGTCTGGGCT,~3,
CGCGCCTGCAAGTCCTGACTTGTCCGCGGC,,~2.8
